FUS suppressor – qHTS for Suppressors of FUS Proteinopathy: Primary screen using FUS-linked yeast assay. S. cerevisiae FUS-expressing, growth rescue, OD600, 24 h. Potency, µM (top dose mostly 76.6 µM), actives largely listed as activators. 0.24% of 390,000 active. AID 1347120, 2019; further: nearly all actives have a fitted effect of over 55% in size
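Galactose (2%) drives FUS expression in yeast precultured in raffinose; seeding density OD 0.005. Test compounds incubated 24hr at 30C and 99% humidity before absorbance at 600 nm was measured.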
ERG Ets-DNA blk – qHTS for Small Molecule Inhibitors of the ERG Ets/DNA interaction; Transcriptional regulator ERG (Homo sapiens), P11308; fluorescence polarization, His-ERG Ets domain / labelled DNA; Potency, µM (titrated, usually from 76.9 µM), usual class: inhibitors; 0.028% of 370,000 active; AID 624246, 2012; active means well fitted inhibition curve with a large enough effect in the polarisation, with a control signal flat; inconclusive means small, poorly fitted or top-dose-only effect, or effect the other way, or a change in a side signal; inactive means no such curve, though single readings can be large or run the other way; the % refers to the polarisation;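 further: polarization taken with two DNA probes labelled with fluorescein and Texas red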
Target sequence (P11308 whole entry, looked up, the tested form may be a part): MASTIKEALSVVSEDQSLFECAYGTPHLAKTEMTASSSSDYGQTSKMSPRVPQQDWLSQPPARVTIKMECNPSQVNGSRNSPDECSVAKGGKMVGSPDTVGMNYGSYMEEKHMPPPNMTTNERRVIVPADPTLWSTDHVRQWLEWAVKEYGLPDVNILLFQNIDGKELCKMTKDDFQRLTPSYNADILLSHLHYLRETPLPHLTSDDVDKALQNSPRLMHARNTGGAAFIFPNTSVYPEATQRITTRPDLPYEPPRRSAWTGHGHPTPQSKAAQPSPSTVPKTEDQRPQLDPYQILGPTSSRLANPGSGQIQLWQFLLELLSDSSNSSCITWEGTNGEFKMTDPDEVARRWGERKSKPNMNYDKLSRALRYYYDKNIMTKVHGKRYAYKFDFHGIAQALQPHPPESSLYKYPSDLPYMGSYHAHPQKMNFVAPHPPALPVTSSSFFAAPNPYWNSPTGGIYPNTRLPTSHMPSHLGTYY
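His-tagged ERG Ets domain (1 uM in the protein solution; 300mM KCl, 50mM Tris-HCl, 1mM EDTA, 1mM DTT, pH 7.5) received compound, then a probe mix of 5 nM fluorescein-DNA and 100nM Texas-615-DNA. Fluorescence polarization was read for both dyes.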
aSyn yeast inh – qHTS of alpha-syn Inhibitors; Yeast expressing alpha-synuclein, growth rescue, BacTiter-Glo, 24 h; Potency, µM (top dose mostly 46.1 µM), actives largely listed as activators; 0.14% of 370,000 active; further: nearly all actives have a fitted effect of over 65% in size
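Rescue of yeast growth: cells expressing toxic alpha-synuclein, induced in galactose at OD600 0.02, incubated with compound 24 h at 30 C. ATP luminescence quantified growth; inhibitors of toxicity appear as activators.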
TDP-43 yeast inh – qHTS of TDP-43 Inhibitors; TDP-43 expressing yeast growth rescue, BacTiter-Glo, 24 h; Potency, µM (highest dose often 46.1 µM), most hits filed as activators; 1.8% of 410,000 active; AID 652104, 2013; further: nearly all actives have a fitted effect of over 50% in size
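Yeast cells expressing TDP-43 under galactose induction are exposed to compounds for 24 hr at 30 deg C. BacTiter-Glo luminescence measures growth, so protective compounds score as activators.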
Abeta yeast res – qHTS for compounds that reverse cellular toxicity of Amyloid beta (A-beta) peptide in yeast: Primary Screen; yeast expressing A-beta42, growth rescue, OD600, 48 h; response scale: 0% DMSO, 100% iron-clioquinol control; 0.063% of 410,000 active; AID 1347071, 2019; Potency, µM (series often up to 46.1 µM), usual class: activators; further: nearly all actives have a fitted effect of over 55% in size
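Yeast growth medium received pinned compounds, then yeast cells expressing toxic A-beta were added; plates incubated at 30 C for 48 hr. Growth read as absorbance at 600 nm, normalized to DMSO and equimolar FeCl3 plus clioquinol controls.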
Mito fusion yeast – qHTS Assay for Small Molecule Inhibitors of Mitochondrial Division or Activators of Mitochondrial Fusion; Potency, µM (doses to about 46.1 µM), usual class: activators; 0.23% of 320,000 active; S. cerevisiae fusion-defective mutant growth rescue, CellTiterGlo 48 h; AID 485298, 2010; further: nearly all actives have a fitted effect of over 45% in size
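Yeast fusion mutant, YPEG (non-fermentable carbon), compound, 48 h at 37C non-permissive; CellTiterGlo added, 10 min RT, luminescence read. Rescued growth = division inhibition.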
Numbers stand for hits; [ ] = remark or other dose. Shown are actives, neighbours in structure and some others; about 2.2% of the full set was active somewhere. Unless noted, the call rests on the fitted dose curve; in most records, active means well fitted curve in the direction sought with a large enough effect; inconclusive means small, poorly fitted or top-dose-only effect, or another doubt; inactive means no such curve, though single readings can be large; an effect the other way counts as inactive or inconclusive.

For CCOC(=O)CNC(=O)C1CCCc2c1[nH]c1ccc(Cl)cc21 (configuration not stated) the results were FUS suppressor inactive, ERG Ets-DNA blk inactive, aSyn yeast inh inactive, TDP-43 yeast inh 13µM, Abeta yeast res inconclusive and Mito fusion yeast inconclusive.
Screening COCc1ccc(CN2CCCC(C(=O)Nc3ccccc3-c3ccc(OC)cc3)C2)o1 (configuration not stated) returned FUS suppressor inactive, ERG Ets-DNA blk inactive, aSyn yeast inh inactive, TDP-43 yeast inh inactive, Abeta yeast res inactive and Mito fusion yeast inactive.
CCOC(=O)C1(Cc2ccccc2)CCN(Cc2ccccc2[N+](=O)[O-])CC1 was read as FUS suppressor inactive.
For Cc1ccc2ccc(C(Nc3ccccc3)c3ccc(Cl)cc3)c(O)c2n1 (configuration not stated) the results were FUS suppressor inactive, aSyn yeast inh inconclusive, TDP-43 yeast inh 5.6µM and Abeta yeast res 16µM.
`Cc1ccc(NC(=O)CCSc2nnc(C)s2)cc1` gave FUS suppressor inactive, ERG Ets-DNA blk inactive, aSyn yeast inh inactive, TDP-43 yeast inh inactive, Abeta yeast res inactive and Mito fusion yeast inactive.
For O=C(Cn1nc(-c2ccco2)ccc1=O)Nc1cc(Cl)ccc1Cl the results were FUS suppressor inactive, ERG Ets-DNA blk inactive, aSyn yeast inh inactive, TDP-43 yeast inh 13µM, Abeta yeast res inactive and Mito fusion yeast inactive.
`COc1ccc(CCNC(=O)Cc2c(C)c3cc4c(C(C)(C)C)coc4c(C)c3oc2=O)cc1OC` gave FUS suppressor inactive, ERG Ets-DNA blk inactive, TDP-43 yeast inh inactive and Abeta yeast res inactive.
For COc1ccccc1CCNC(=O)c1ccc(Br)s1 the results were FUS suppressor inactive, ERG Ets-DNA blk inactive, aSyn yeast inh inactive, TDP-43 yeast inh 14.1µM, Abeta yeast res inactive and Mito fusion yeast inactive.
For CSc1ccccc1NC(=O)COc1ccc(Cl)cc1C the results were ERG Ets-DNA blk inactive, aSyn yeast inh inactive, TDP-43 yeast inh 15.8µM, Abeta yeast res inactive and Mito fusion yeast inactive.
CCc1ccc(-c2cc(C)no2)cc1S(=O)(=O)NCCc1ccccc1 was read as FUS suppressor inactive, ERG Ets-DNA blk inactive, aSyn yeast inh inactive, TDP-43 yeast inh 13µM, Abeta yeast res inactive and Mito fusion yeast inactive.
`Cc1cccc(CCNC(=O)c2cnc3c(C)cccn3c2=O)c1` gave FUS suppressor inactive, ERG Ets-DNA blk inactive, TDP-43 yeast inh 28µM and Abeta yeast res inactive.
`COc1cc(/C=C/c2ccc3cccc(O)c3n2)cc(OC)c1OC` gave FUS suppressor inactive, ERG Ets-DNA blk inactive, aSyn yeast inh inactive, TDP-43 yeast inh inactive, Abeta yeast res inactive and Mito fusion yeast inactive.
Screening CCOC(=O)C(C(=O)Cc1ccccc1)c1ccccc1 (configuration not stated) returned FUS suppressor inactive, ERG Ets-DNA blk inactive, aSyn yeast inh inactive, TDP-43 yeast inh inactive and Abeta yeast res inactive.
C[C@H]1[C@@H](OC(=O)Nc2ccc(Cl)cc2)CC[C@@]23CCCN2C(=O)CCC[C@@H]13 was read as FUS suppressor inactive.
Cc1ccc2onc(CC(=O)N3CCN(c4cccc(C)c4C)CC3)c2c1 was read as FUS suppressor inconclusive, ERG Ets-DNA blk inactive, TDP-43 yeast inh 25µM and Abeta yeast res inactive.
`Cc1nn(CC(=O)Nc2cccc(C(F)(F)F)c2)c(=O)c2cccn12` gave FUS suppressor inactive, ERG Ets-DNA blk inactive, aSyn yeast inh 6.31µM, TDP-43 yeast inh inactive, Abeta yeast res inactive and Mito fusion yeast inactive.

Bioassay records as filed in PubChem BioAssay.
